Source: PubChem (several laboratories)
An excerpt weighted towards active compounds, which were near 5.9% of everything screened.
ALR inh = blocks human ALR sulfhydryl oxidase activity; AID 485317; purified ALR, DTT oxidation, H2O2 HRP-luminol luminescence; hit rate 3.8% among 290,000; P55789; inhibition, % (test concentration not listed);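 active = mean replicate inhibition above about 79%, with every replicate also reaching it, limit read from the data; inconclusive = only one of the two criteria met; inactive = mean below limit and not every replicate reaching it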
PRMT1 FP inh = inhibitors of human PRMT1; inhibition, % at 2.79 µM; recombinant PRMT1, activity-based probe fluorescence polarization; hit rate 1.3% among 370,000; AID 652257;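 active = inhibition above about 21% made by adding two undisclosed values, limit read from the data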
LANA-H2B inh = blocks KSHV LANA binding to histone H2A/H2B; Q9QR71; inhibition, % (concentration not given with the values); hit rate 0.6% among 320,000; cell-free LANA-H2A/H2B peptide, fluorescence polarization; in the data active = inhibition mostly above about 10%, no sharp cut-off; inactive = mostly below about 6.7%
rCAG RNA binder = molecules binding r(CAG) RNA repeats. AID 651821. inhibition, % at 3 µM. hit rate 1.3% among 370,000. r(CAG) RNA repeat, TO-PRO-1 dye displacement fluorescence;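 active = inhibition above the plate cutoff, the mean of all test compounds on that plate plus 3 SD, cut at about 35% in these data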;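 note: 0% = DMSO alone and 100% = 100 µM mitoxantrone as full dye displacement; higher means more dye released from RNA so lower well fluorescence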
ABHD5-PLIN5 inh = inhibitors of human ABHD5-perilipin-5 interaction; Split G. princeps luciferase complementation, luminescence, 4 h; Q00G26+Q8WTS1; hit rate 0.78% among 360,000; inhibition, % at 4 µM; AID 602281;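 active = inhibition above the mean inhibition across every tested compound plus 3 SD, cut at about 22% in these data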;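 note: 0% = DMSO only wells and the 100% control is not disclosed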
Rtt109 HAT inh = C. albicans Rtt109 histone acetyltransferase inhibition | purified Rtt109/Vps75, ThioGlo CoA-SH fluorescence, 4 h | inhibition, % at 34.9 µM | hit rate 0.16% among 330,000 | AID 540336;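 active = inhibition of at least 50% in every replicate; inconclusive = best replicate reaches 50% inhibition but some replicates fall short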
Numbers without * were called inactive; i = inactive; ? = inconclusive; . = not tested or not shown; ! = not active in a repeat.

SMILES | ALR inh | PRMT1 FP inh | LANA-H2B inh | rCAG RNA binder | ABHD5-PLIN5 inh | Rtt109 HAT inh
CC(C)CNS(=O)(=O)/C=C/c1ccccc1CNC(=O)OC(C)(C)C | . | 2.9 | . | -0.3 | . | .
COc1ccc(-c2c3c(=O)n(C)c(=O)n(C)c3cn2-c2ccccc2)cc1 | 1.0 | 1.1 | -0.3 | 1.3 | 8.0 | 2.1
CCn1c(CNC(=O)c2cccs2)nnc1SCC(=O)Nc1ccc(Cl)cc1 | 97.4* | 3.1 | -0.4 | 1.0 | 3.0 | -3.3
CCNC(=O)Oc1ccc(-c2csnn2)cc1 | 99.0* | -4.4 | 0.8 | 3.1 | 5.2 | 8.5
COc1ccc(-c2oc3c(CC=C(C)C)c(O[C@@H]4O[C@H](CO)[C@@H](O)[C@H](O)[C@H]4O)cc(O)c3c(=O)c2O[C@@H]2O[C@@H](C)[C@H](O)[C@@H](O)[C@H]2O)cc1 | 17.2 | . | 4.1 | . | . | .
COC(=O)/C(=N/Nc1cccc(C)c1)N1CCCc2ccccc21 | 98.9* | 2.1 | -6.4 | -2.9 | -4.0 | -5.5
CN(CC(=O)Nc1ccccc1Br)C(=O)c1ccccc1OCc1ccccc1Cl | . | -1.5 | . | -5.7 | 4.5 | -5.6
CCOC(=O)N1CCC(NC(=O)CSCc2nc(-c3ccccc3Cl)oc2C)CC1 | 62.0 | 4.2 | 5.4 | -7.0 | 3.1 | -10.4
Oc1c(Cl)cc(Cl)cc1C=Nc1ccccc1N1CCCC1 | 98.1* | . | 4.9 | . | . | .
Cc1c2ccccc2nc2c(F)c(NCCO)c(F)c(F)c12 | . | 26.8* | . | 4.9 | 2.9 | .
CCOc1ccc(-n2c(=O)c3sccc3n(CC(=O)NC3CCCCC3)c2=O)cc1 | 0.3 | -6.0 | 28.6* | 3.8 | -8.5 | -4.8
CC(C)[C@H](NC(=O)c1ccco1)C(=O)Nc1ccc(N2CCCCCC2)cc1 | . | 0.1 | . | 0.4 | -1.3 | .
Nc1cccc(Nc2ncnc3ccccc23)c1 | 98.9* | -3.1 | 2.9 | 9.0 | -6.1 | 3.7
Cc1cccc(Nc2ncccc2C(=O)O)c1C | . | -0.1 | 58.8*! | 2.5 | 2.0 | -1.8
CSC1=N/C(=C\c2ccc(Cl)cc2)C(=O)N1N(C)C | -2.2 | 0.1 | -2.5 | -0.1 | -6.4 | -18.9
Cn1c(=O)c(N)c2c3c(c(Br)ccc31)C(=O)c1ccccc1-2 | -25.1 | 179.8* | 42.7* | i | 7.1 | 6.4
CCOC(=O)C1=NOC(C(=O)Nc2nccs2)(C(=O)C2CC2)C1 (centres undefined) | . | -5.0 | . | 0.8 | . | .
Cc1cc(NC(=O)Nc2cccc(Cl)c2)n(-c2ccccc2)n1 | -7.6 | -1.0 | 1.2 | 2.8 | 5.1 | -5.0
C=CCn1c(SCC(=O)NC23CC4CC(CC(C4)C2)C3)nc2cc(C(=O)O)ccc2c1=O | -3.4 | 4.2 | -1.7 | 34.5* | -1.5 | -1.2
COc1cc(O)c(C(CCN2CCCC(C)C2)c2ccc(N(C)C)cc2)c(OC)c1 (centres undefined) | 98.5* | 3.4 | 0.2 | 7.2 | 5.6 | 3.4
S=c1nc(-c2ccccc2)c(-c2ccccc2)n[nH]1 | 86.0* | -2.1 | 2.4 | 0.5 | -1.5 | 1.9
Nc1nc2ncccn2c1-c1ccc(F)c(F)c1 | . | -0.5 | . | 1.2 | 6.0 | .
Cc1ccc(C(=O)N2CCCC(CCC(=O)N3CCN(c4ccccn4)CC3)C2)cn1 (centres undefined) | -7.2 | -0.9 | 10.5* | -6.2 | -0.6 | -8.7
C[C@H](NC(=O)c1ccccc1Cl)C(=O)OCc1cn2cc(Cl)ccc2n1 | -6.9 | 0.9 | 14.6* | -5.4 | -3.6 | -6.5
COc1ccc(-c2cccc(N3CCN(c4ccccn4)CC3)n2)cc1OC | . | 0.5 | . | 22.8 | 0.0 | .
SMILES | ALR inh | PRMT1 FP inh | LANA-H2B inh | rCAG RNA binder | ABHD5-PLIN5 inh | Rtt109 HAT inh
CCc1nc2ccc(C(=O)Nc3ccc(Cl)c(Cl)c3)cn2c1N(C)Cc1ccc(OC)cc1 | . | -1.3 | . | 7.5 | -1.7 | .
COC(=O)c1cn(NC(=O)c2cc([N+](=O)[O-])ccc2F)c(=O)c2ccccc12 | 96.2* | -1.2 | -2.5 | 6.3 | -6.4 | 4.1
N#CC1=C2SCN(Cc3ccccc3)CN2C(=O)CC1c1ccccc1F (centres undefined) | -25.0 | . | -1.5 | . | 1.9 | 15.5
Cc1ccccc1NC(=O)CSc1nnc(C)c(=O)[nH]1 | -7.4 | 0.4 | -1.6 | -1.1 | 3.9 | 1.3
COc1ccc(-n2c(SCC(=O)Nc3ccccc3C)nc(O)c(Cc3ccccc3)c2=O)cc1 | 88.3* | 17.2 | 1.6 | 17.0 | -6.4 | -11.1
CCCn1c(NCc2cc(OC)ccc2OC)nc2ccccc21 | 88.6* | -1.2 | 2.2 | -5.4 | 0.7 | .
